The list is not random: actives were taken first. Their share in the collection is about 27%.
sEH act: soluble epoxide hydrolase (human) activation | P34913 | AID 717 | activation, % at 2 µM | purified human sEH enzymatic activity, activator screen | 91,000 compounds, 0.04% hits; in the data active means activation above about 37%
CYP2C9 inhib: human CYP2C9 inhibition; AID 777; inhibition, % at 5 µM; 96,000 compounds, 20% hits; CYP2C9 Supersomes, luciferin-H conversion, luminescence;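 active means blocking of liver enzyme CYP2C9 beyond about 50% at 5 µM, limit read from the data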
Target sequence (P11712 whole entry, looked up): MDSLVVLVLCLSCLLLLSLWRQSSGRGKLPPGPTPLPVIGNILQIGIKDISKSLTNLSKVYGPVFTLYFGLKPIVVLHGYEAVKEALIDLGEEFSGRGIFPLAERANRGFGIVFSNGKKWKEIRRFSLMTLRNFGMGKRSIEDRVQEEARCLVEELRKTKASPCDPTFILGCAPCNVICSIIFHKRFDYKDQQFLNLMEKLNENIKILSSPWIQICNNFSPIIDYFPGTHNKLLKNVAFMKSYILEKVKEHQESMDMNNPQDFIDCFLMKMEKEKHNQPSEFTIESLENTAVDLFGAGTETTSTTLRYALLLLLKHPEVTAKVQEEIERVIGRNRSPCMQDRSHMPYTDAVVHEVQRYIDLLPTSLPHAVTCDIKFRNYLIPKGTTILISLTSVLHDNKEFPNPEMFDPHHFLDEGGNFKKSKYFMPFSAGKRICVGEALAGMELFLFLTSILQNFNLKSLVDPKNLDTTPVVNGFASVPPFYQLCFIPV
CYP2C19 inh: blocks human cytochrome P450 2C19. P33261. CYP2C19 Supersomes, luciferin-H EGE luminescence, 30 min. inhibition, % at 5 µM. 96,000 compounds, 21% hits;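 active means CYP2C19 inhibition above a set limit at 5 µM in the primary screen, cut at about 50% in these data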;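 further: plate controls were negative control wells for no effect and 2.5 mM tranylcypromine positive control for full effect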
CYP2C9 activ: activators of human CYP2C9; AID 1024; recombinant CYP2C9, luciferin-H conversion, luminescence; stronger effect = higher value; factor 1 = untreated enzyme, 0 = blocked; P11712; activation factor at 5 µM; 96,000 compounds, 1.4% hits;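 active means activation factor of 2 or more for CYP2C9 at a 5 µM dose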;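 further: 0 = sulfaphenazole-blocked wells and 1 = vehicle-only wells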
CYP2C19 activ: activators of human cytochrome P450 2C19; P33261; recombinant CYP2C19, luciferin-H EGE luminescence; stronger effect = higher value; 0 = fully inhibited enzyme, 1 = untreated enzyme; activation factor at 5 µM; 96,000 tested, under 10 active; AID 1025;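 active means activation factor of at least 2 at 5 µM in the primary screen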;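 further: 0 = wells with 2.5 mM tranylcypromine and 1 = vehicle-only wells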
sEH inhibitor: blocks human soluble epoxide hydrolase activity | inhibition, % at 2 µM | P34913 | recombinant human sEH enzymatic activity assay | 91,000 compounds, 0.34% hits; in the data active means inhibition above about 80%
Starred values were filed as active, the others as inactive; nt = no result shown.

SMILES | sEH act | CYP2C9 inhib | CYP2C19 inh | CYP2C9 activ | CYP2C19 activ | sEH inhibitor
CCOC(=O)CSc1nc2c(sc(=S)n2-c2ccccc2OC)c(=O)n1Cc1ccco1 | 17.6 | 54.6* | 85.2* | 0.5 | 0.1 | -14.3
O=C1C(Cl)=C(N2CCCCCC2)C(=O)N1c1ccccc1 | -2.0 | 18.0 | 29.0 | 0.8 | 0.7 | 0.7
CCOc1cc(/C=C2\C(=O)N(Cc3ccc(C)cc3)C(C)=C2C(=O)OC)ccc1O | -9.1 | 82.8* | 39.7 | 0.2 | 0.6 | 9.9
O=CNC(=O)c1ccccc1C(=O)O | 4.5 | -17.0 | -8.7 | 1.2 | 1.1 | -0.9
COc1cc(OC)cc(-n2nnnc2SCC(=O)NC2CCCC2)c1 | -8.4 | -206.2 | 13.8 | 3.1* | 0.9 | 6.6
CCc1nc2ccccc2n1CCC(C)C | 9.3 | 22.3 | 41.6 | 0.8 | 0.6 | -12.0
Cc1ccccc1C(=O)N=c1sccn1C | -0.9 | 22.4 | 93.1* | 0.8 | 0.1 | -0.9
CC(=O)NC12CC3CC(C)(C1)CC(NC(C)=O)(C3)C2 | -2.9 | 3.4 | 11.9 | 1 | 0.9 | 2.1
O=C(/C=C\Nc1cccc(F)c1)c1ccc2c(c1)OCO2 | 7.3 | 31.0 | -3.7 | 0.7 | 1 | -3.6
CN(c1ccc(C(=O)N2CCN(c3ccc(F)cc3)CC2)cc1)S(C)(=O)=O | 3.8 | 45.5 | 9.9 | 0.5 | 0.9 | -4.3
COc1ccccc1C1C=C(c2ccccc2)Nc2nnnn21 (stereo unspecified) | 1.3 | nt | nt | nt | nt | 2.3
CCOc1ccc(S(=O)(=O)N2CCN(c3ccccc3OC)CC2)c2cccnc12 | -6.5 | 57.9* | 49.1 | 0.4 | 0.5 | 5.2
O=C(NCCN1CCOCC1)Nc1ccccc1 | 1.6 | 13.7 | 2.5 | 0.9 | 1 | -0.6
CC(C)CN1C(=S)SC(C)(C)C1n1oc(=O)n(-c2ccc(Cl)cc2)c1=O (stereo unspecified) | -17.4 | 88.0* | 66.2* | 0.1 | 0.3 | 17.1
N#Cc1c(-c2ccccc2)cc(C2CC2)nc1N | nt | -59.8 | 80.0* | 1.6 | 0.2 | nt
C=CCn1c(SCC(=O)Nc2c(C)cccc2C)nnc1-c1cnccn1 | 2.9 | 46.4 | 99.9* | 0.5 | 0 | -5.4
N#CC1=C(N)SC(N)=C(C#N)C1CCc1ccccc1 | -0.9 | 92.1* | 85.1* | 0.1 | 0.1 | 2.9
COc1ccc(-n2cnnc2SCC(=O)NC2CCS(=O)(=O)C2)cc1 (stereo unspecified) | -11.5 | -23.3 | -18.4 | 1.2 | 1.2 | 9.8
O=C1NC2(CCCCC2)C(=O)N1/N=C/c1ccc(O)cc1O | -9.4 | -219.0 | 12.6 | 3.2* | 0.9 | 7.9
O=C(CSCc1ccc(Cl)cc1)c1ccco1 | nt | 58.4* | 73.3* | 0.4 | 0.3 | nt
COc1cc(-c2nnc3sc(-c4cccs4)nn23)cc(OC)c1OC | nt | 79.7* | 69.5* | 0.2 | 0.3 | nt
O=C(Cc1coc2ccc3ccccc3c12)N1CCCC1 | 0.4 | -86.1 | 33.7 | 1.9 | 0.7 | -0.1
O=C(c1csc2c1CCCC2)N1CCN(c2ncccn2)CC1 | 3.1 | 82.1* | 65.1* | 0.2 | 0.3 | -2.5
O=C(c1c(O)c2ccccc2oc1=O)C1CCC1 | nt | 27.5 | -7.0 | 0.7 | 1.1 | nt
CC1SC(c2ccc(Cl)cc2Cl)NC1=O (stereo unspecified) | -3.2 | nt | nt | nt | nt | 6.3
SMILES | sEH act | CYP2C9 inhib | CYP2C19 inh | CYP2C9 activ | CYP2C19 activ | sEH inhibitor
CCOC(=O)c1c(-c2ccc(C)o2)csc1NC(=O)COC(=O)c1ccc(NC(N)=O)cc1 | -7.2 | 90.6* | 11.0 | 0.1 | 0.9 | 9.7
O=C(/C=C/C=C/c1ccccc1)CC1(O)C(=O)N(CCc2ccccc2)c2ccccc21 (stereo unspecified) | -2.9 | 42.0 | 44.1 | 0.6 | 0.6 | 5.0
Cc1ccc(OCC(O)Cn2c(NCCc3ccccc3)nc3c2c(=O)[nH]c(=O)n3C)cc1 (stereo unspecified) | 0.2 | 42.1 | 51.3* | 0.6 | 0.5 | 2.3
COc1ccc(-c2nc(N)n[nH]2)cc1 | -7.4 | 15.7 | 16.2 | 0.8 | 0.8 | 9.3
Cc1nnc(NC(=O)CC(CN(C)S(=O)(=O)c2ccccc2)c2ccccc2)s1 (stereo unspecified) | 1.7 | 34.6 | 69.6* | 0.7 | 0.3 | 1.9
COc1ccccc1C(=O)N1CCN(c2cccc(C(F)(F)F)c2)CC1 | -0.5 | 68.2* | 92.4* | 0.3 | 0.1 | 1.1
Cc1ccc(Cn2nnc3c(=O)n(CC(=O)NCc4ccc5c(c4)OCO5)cnc32)cc1 | -6.1 | nt | nt | nt | nt | 9.1
O=C(N/N=C/c1c[nH]c2ccccc12)c1ccn(Cc2ccc(Cl)cc2Cl)n1 | -22.9 | 69.6* | 56.8* | 0.3 | 0.4 | 24.6
COc1cc(-c2nnc(SCC(=O)Nc3cc(C)on3)n2C)cc(OC)c1O | 0.1 | -1.6 | 4.9 | 1 | 1 | 0.0
O=C(NC1CCCCC1)N1CCCC1 | 10.4 | nt | nt | nt | nt | -7.2
CC(C)(C)OC(=O)N1CCC[C@H]1c1nnc(SCc2ccccc2F)o1 | 9.0 | 59.6* | 60.6* | 0.4 | 0.4 | -10.9
Cc1cc(NC(=O)c2cnn3c(C(F)(F)F)cc(-c4ccc(Br)cc4)nc23)no1 | 0.3 | 33.5 | 23.7 | 0.7 | 0.8 | -2.1
CCCC(=O)Nc1nnc(SCC(=O)NCc2cccs2)s1 | 1.6 | 3.0 | 16.8 | 1 | 0.8 | 0.1
CCOC(=O)C1=CSC2=NS(=O)(=O)CCN12 | 1.2 | -4.6 | -14.2 | 1 | 1.1 | -1.6
Cc1ccc(C(=O)NCc2ccco2)cc1[N+](=O)[O-] | -2.2 | -11.3 | 21.4 | 1.1 | 0.8 | 0.2
Cc1ccccc1C(O)c1ccncc1 (stereo unspecified) | 0.4 | 74.2* | 67.5* | 0.3 | 0.3 | -0.7
CCCOc1ccc(CCN2CCC(=O)NC2=O)cc1C | 10.7 | 23.0 | 23.5 | 0.8 | 0.8 | -10.4
CCC(=O)Nc1ccc(NC(=O)CSc2nc3cc4c(cc3cc2C)CCC4)cc1 | 2.9 | 23.9 | -3.4 | 0.8 | 1 | -5.0
CCNc1nc(NC(C)C)nc(OCC)n1 | -9.2 | 12.1 | 2.0 | 0.9 | 1 | 6.7
CCN(Cc1ccccc1)S(=O)(=O)c1ccc(S(=O)(=O)N2CCN(CCC#N)CC2)cc1 | nt | -2.7 | -25.5 | 1 | 1.3 | nt
Cc1cc(C)c(C#N)c(N2CCOCC2)n1 | 13.4 | nt | nt | nt | nt | -8.7
CCOC(=O)c1nnn(-c2nonc2N)c1CN1CCc2ccccc2C1 | -3.0 | 58.0* | 7.7 | 0.4 | 0.9 | 4.2
COc1cc2c3c(c1)C1(C(=O)N3C(C)(C)C=C2C)C(C#N)=C(N)Oc2cc(O)ccc21 (stereo unspecified) | -5.5 | 88.7* | 51.2* | 0.1 | 0.5 | 0.2
COC(=O)c1[nH]c2ccccc2c1NC(=O)CN1CCN(C(=O)c2ccco2)CC1 | 1.7 | 25.4 | 29.5 | 0.7 | 0.7 | -0.2
Cc1ccc(NC(=O)C2(c3ccccc3)CCCC2)nc1 | -6.2 | nt | nt | nt | nt | 6.7

Compound activity as filed in PubChem.
